Assay [1] in a line: NCI Yeast Anticancer Drug Screen. Data for the rad50 strain (AID 155).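 Note: 0% = growth of vehicle-only cultures of the same strain.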 The settings on record: S. cerevisiae rad50 strain growth inhibition, hits give high values. The gist of the method: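 Inhibition values express reduced yeast growth in compound-treated cultures relative to vehicle-treated controls.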
Assay [2] is described as follows: NCI Yeast Anticancer Drug Screen. Data for the mec2-1 strain (AID 157). The settings on record: S. cerevisiae mec2-1 strain, hits give high values. The gist of the method:
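mec2-1 yeast strain, carrying an alteration in DNA damage repair or cell cycle control, was exposed to compounds; growth inhibition was measured relative to vehicle-treated controls.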

Assay [3] in a line: NCI Yeast Anticancer Drug Screen. Data for the sgs1 mgt1 strain (AID 161).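 Note: 0% = growth of cultures given vehicle only.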 The settings on record: S. cerevisiae sgs1 mgt1 strain, hits give high values. Summed up: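 Compounds are added to genetically altered yeast, and growth is compared with cultures given vehicle alone to give percent inhibition.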
Assay [4] in a line: NCI Yeast Anticancer Drug Screen. Data for the cln2 rad14 strain (AID 165).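 Note: 0% = growth equal to vehicle treated cultures.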 The conditions noted are these: S. cerevisiae cln2 rad14 strain, hits give high values. The gist of the method:
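Yeast carrying cln2 and rad14 alterations (cell cycle control and DNA damage repair) were exposed to compounds. Growth inhibition was measured against vehicle-treated controls.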

A short description of assay [5]: NCI Yeast Anticancer Drug Screen. Data for the bub3 strain (AID 167). The conditions noted are these: S. cerevisiae bub3 mutant strain, hits give high values. The gist of the method: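 Steps: expose the mutant yeast strain to compound; grow alongside vehicle-treated cultures; measure growth; express inhibition against the vehicle cultures.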
Assay [6] is described as follows: NCI Yeast Anticancer Drug Screen. Data for the mlh1 rad18 strain (AID 175). The conditions noted are these: S. cerevisiae mlh1 rad18 strain growth inhibition, hits give high values. The gist of the method: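 Growth inhibition of the yeast strain was measured after compound exposure and expressed relative to vehicle-treated controls. The strain carries defined defects in DNA damage repair.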

Setting [7] is: at 5.0 µM (retest, dose inferred, filed as 0.5).
Where [8] appears, read: at 50.0 µM (retest, dose inferred, filed as 5.0).

The results in this text go back to PubChem BioAssay (NCI).

The panel holds about 79,000 compounds, 15% with a hit somewhere; the sample as a whole holds those more often. A number with no mark means an inactive call. Activity calls are given as the source filed them. Cut-off read from the data, not from the text of the source: active = growth inhibition above about 70%; inactive = the rest.

With `CC1=C(CO)C(=O)OC(C(C)C2CCC3C4CC5OC56C(O)C(N5CC5)=CC(=O)C6(C)C4CCC23C)C1` (configuration not stated), the growth inhibition in assay [1] (setting [7]) is -7%; in assay [1] (setting [8]), 43%; in assay [1] (at 50.0 µM), 76.8% (active); in assay [2] (setting [7]), 3%; in assay [2] (setting [8]) it was 49%; in assay [2] (at 50.0 µM), 75.5% (active). Also, the growth inhibition in assay [3] (setting [7]) is -2%; in assay [3] (setting [8]), 42%; in assay [3] (at 50.0 µM), 70.2% (active); in assay [4] (setting [7]), 23%; in assay [4] (setting [8]), 57%; in assay [4] (at 50.0 µM), 28.9%. In addition, the growth inhibition in assay [5] (setting [7]) is 13%; in assay [5] (setting [8]) it was 77% (active); in assay [5] (at 50.0 µM), 75.2% (active); in assay [6] (setting [7]), -1%; in assay [6] (setting [8]), 78% (active); in assay [6] (at 50.0 µM), 69.8%.
In the case of `COC(=O)C1=C(C)N2CCSC2(C)C(C(=O)OC)C1c1cccc(Cl)c1` (configuration not stated), the growth inhibition in assay [1] (setting [7]) was -21%; in assay [1] (setting [8]), 85% (active); in assay [1] (at 50.0 µM) it was 80.3% (active); in assay [2] (setting [7]), 4%; in assay [2] (setting [8]), 77% (active); in assay [2] (at 50.0 µM) it was 79.5% (active). In addition, the growth inhibition in assay [3] (setting [7]) was 0%; in assay [3] (setting [8]) it was 84% (active); in assay [3] (at 50.0 µM), 82.3% (active); in assay [4] (setting [7]), 17%; in assay [4] (setting [8]), 66%; in assay [4] (at 50.0 µM), 69.1%. The growth inhibition in assay [5] (setting [7]) was 13%; in assay [5] (setting [8]) it was 89% (active); in assay [5] (at 50.0 µM), 81.5% (active); in assay [6] (setting [7]) it was 6%; in assay [6] (setting [8]), 90% (active); in assay [6] (at 50.0 µM), 73.2% (active).
In the case of `COC1=C(N2CC2)C(=O)C(OC)=C(N2CC2)C1=O`, the growth inhibition in assay [1] (setting [7]) is 95% (active); in assay [1] (setting [8]) it was 97% (active); in assay [1] (at 50.0 µM), 98.3% (active); in assay [2] (setting [7]), 95% (active); in assay [2] (setting [8]), 98% (active); in assay [2] (at 50.0 µM), 97.8% (active). For the same compound, the growth inhibition was 90% (active) in assay [3] (setting [7]); 97% (active) in assay [3] (setting [8]); 98.2% (active) in assay [3] (at 50.0 µM); 91% (active) in assay [4] (setting [7]); 98% (active) in assay [4] (setting [8]); 98.8% (active) in assay [4] (at 50.0 µM). In addition, the growth inhibition in assay [5] (setting [7]) was 49%; in assay [5] (setting [8]), 98% (active); in assay [5] (at 50.0 µM), 97.1% (active); in assay [6] (setting [7]), 96% (active); in assay [6] (setting [8]), 98% (active); in assay [6] (at 50.0 µM), 97.6% (active).
With `Cc1ccc2ccccc2c1NC1=NCCO1`, the growth inhibition in assay [1] (setting [7]) is 24%; in assay [1] (setting [8]), 45%; in assay [1] (at 50.0 µM) it was -15.6%; in assay [2] (setting [7]), 25%; in assay [2] (setting [8]), 20%; in assay [2] (at 50.0 µM) it was -10.9%. The growth inhibition in assay [3] (setting [7]) was 21%; in assay [3] (setting [8]), 11%; in assay [3] (at 50.0 µM), -5.65%; in assay [4] (setting [7]), 17%; in assay [4] (setting [8]), 26%; in assay [4] (at 50.0 µM) it was 17%. For the same compound, the growth inhibition in assay [5] (setting [7]) was 18%; in assay [5] (setting [8]), 6%; in assay [5] (at 50.0 µM) it was 11.8%; in assay [6] (setting [7]), 30%; in assay [6] (setting [8]), 17%; in assay [6] (at 50.0 µM), -10.1%.
Regarding `CC12CCC(O)CC1CCC1C2CCC2(C)C(C(=O)CC(O)C(F)(F)F)CCC12` (configuration not stated), the growth inhibition is 4% in assay [1] (setting [7]); 62% in assay [1] (setting [8]); 84.5% (active) in assay [1] (at 50.0 µM); 8% in assay [2] (setting [7]); 43% in assay [2] (setting [8]); 65.8% in assay [2] (at 50.0 µM). Moreover, the growth inhibition was -9% in assay [3] (setting [7]); 62% in assay [3] (setting [8]); 67.5% in assay [3] (at 50.0 µM); -7% in assay [4] (setting [7]); 66% in assay [4] (setting [8]); 71.2% (active) in assay [4] (at 50.0 µM). Moreover, the growth inhibition in assay [5] (setting [7]) is -15%; in assay [5] (setting [8]), 57%; in assay [5] (at 50.0 µM), 84% (active); in assay [6] (setting [7]), 0%; in assay [6] (setting [8]) it was 63%; in assay [6] (at 50.0 µM), 85.7% (active).
For the compound `CN(C)C(=S)[S][Sb]([c]1ccccc1)[c]1ccccc1`, the growth inhibition in assay [1] (setting [7]) was 97% (active); in assay [1] (setting [8]), 99% (active); in assay [1] (at 50.0 µM) it was 70.6% (active); in assay [2] (setting [7]) it was 99% (active); in assay [2] (setting [8]), 99% (active); in assay [2] (at 50.0 µM) it was 83.5% (active). For the same compound, the growth inhibition in assay [3] (setting [7]) is 93% (active); in assay [3] (setting [8]), 99% (active); in assay [3] (at 50.0 µM), 90.3% (active); in assay [4] (setting [7]), 89% (active); in assay [4] (setting [8]), 97% (active); in assay [4] (at 50.0 µM) it was 57.1%. For the same compound, the growth inhibition in assay [5] (setting [7]) is 98% (active); in assay [5] (setting [8]), 75% (active); in assay [5] (at 50.0 µM), 98.3% (active); in assay [6] (setting [7]) it was 99% (active); in assay [6] (setting [8]) it was 99% (active); in assay [6] (at 50.0 µM) it was 90.5% (active).
Take `ClCCN(CCCl)B(N(CCCl)CCCl)N(CCCl)CCCl`: the growth inhibition in assay [1] (setting [7]) was -1%; in assay [1] (setting [8]), -6%; in assay [1] (at 50.0 µM), 98.8% (active); in assay [2] (setting [7]), -23%; in assay [2] (setting [8]), 0%; in assay [2] (at 50.0 µM), 99.3% (active). Moreover, the growth inhibition in assay [3] (setting [7]) is -11%; in assay [3] (setting [8]), 10%; in assay [3] (at 50.0 µM), 99.1% (active); in assay [4] (setting [7]), 0%; in assay [4] (setting [8]), -2%; in assay [4] (at 50.0 µM) it was 99.2% (active). The growth inhibition is 3% in assay [5] (setting [7]); -6% in assay [5] (setting [8]); 98.8% (active) in assay [5] (at 50.0 µM); -13% in assay [6] (setting [7]); -26% in assay [6] (setting [8]); 99.3% (active) in assay [6] (at 50.0 µM).
`CC1(C)OC2OC3C(CN(CCCl)Cc4ccccc4)OC(c4ccccc4)OC3C2O1` (configuration not stated): the growth inhibition was 5% in assay [1] (setting [7]); 18% in assay [1] (setting [8]); 5.3% in assay [1] (at 50.0 µM); -26% in assay [2] (setting [7]); -4% in assay [2] (setting [8]); 8.75% in assay [2] (at 50.0 µM). The growth inhibition was -10% in assay [3] (setting [7]); 31% in assay [3] (setting [8]); -0.9% in assay [3] (at 50.0 µM); -2% in assay [4] (setting [7]); -1% in assay [4] (setting [8]); 33.8% in assay [4] (at 50.0 µM). The growth inhibition in assay [5] (setting [7]) was 0%; in assay [5] (setting [8]) it was 23%; in assay [5] (at 50.0 µM), -2.9%; in assay [6] (setting [7]) it was -23%; in assay [6] (setting [8]) it was 49%; in assay [6] (at 50.0 µM), 14.2%.
In the case of `CN1CC(Br)(Br)C(=O)N(C)C1=O`, the growth inhibition in assay [1] (setting [7]) was 18%; in assay [1] (setting [8]) it was 99% (active); in assay [1] (at 50.0 µM), 89.8% (active); in assay [2] (setting [7]), 2%; in assay [2] (setting [8]) it was 100% (active); in assay [2] (at 50.0 µM), 93.3% (active). The growth inhibition was -9% in assay [3] (setting [7]); 99% (active) in assay [3] (setting [8]); 92.8% (active) in assay [3] (at 50.0 µM); -4% in assay [4] (setting [7]); 99% (active) in assay [4] (setting [8]); 93.4% (active) in assay [4] (at 50.0 µM). Further, the growth inhibition in assay [5] (setting [7]) was -18%; in assay [5] (setting [8]) it was 100% (active); in assay [5] (at 50.0 µM), 92.9% (active); in assay [6] (setting [7]), 2%; in assay [6] (setting [8]), 100% (active); in assay [6] (at 50.0 µM) it was 88% (active).
